This is a sample that favours compounds with a hit; in the whole collection about 3.9% have one here.
NSD2 HMT inh – inhibitors of human histone methyltransferase NSD2 | inhibition, % at 12.5 µM | 310,000 compounds, 0.54% hits | NSD2 peptide methylation, AlphaScreen, 120 min; in the data active = inhibition above about 50%
CASP6 VEID inh – blocks human caspase-6 cleavage activity. purified caspase-6, Z-VEID-R110 cleavage fluorescence. inhibition, % at 12.5 µM. 350,000 compounds, 0.53% hits. AID 686996;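 active = mean inhibition across replicates at least about 35%, with every replicate also reaching that limit, limit read from the data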;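 also: 0% = median of neutral control wells and 100% = no fluorescence left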
ALR H2O2 inh – blocks human ALR sulfhydryl oxidase activity; purified ALR, DTT oxidation, H2O2 HRP-luminol luminescence; 290,000 compounds, 3.8% hits; P55789; inhibition, % (test concentration not listed);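 active = mean replicate inhibition above about 79%, with every replicate also reaching it, limit read from the data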
CDK5 inh – CDK5/p35 (human) kinase inhibition. Recombinant CDK5/p35, ADP-Glo luminescence, 60 min. inhibition, % at 10 µM. 330,000 compounds, 0.01% hits;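 active = highest replicate inhibition of at least 50% and at least 75% of replicates reaching 50%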;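 also: plate controls were DMSO neutral control for no effect and GW8510 at 10 µM for full effect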
Target sequence (Q00535 whole entry, looked up): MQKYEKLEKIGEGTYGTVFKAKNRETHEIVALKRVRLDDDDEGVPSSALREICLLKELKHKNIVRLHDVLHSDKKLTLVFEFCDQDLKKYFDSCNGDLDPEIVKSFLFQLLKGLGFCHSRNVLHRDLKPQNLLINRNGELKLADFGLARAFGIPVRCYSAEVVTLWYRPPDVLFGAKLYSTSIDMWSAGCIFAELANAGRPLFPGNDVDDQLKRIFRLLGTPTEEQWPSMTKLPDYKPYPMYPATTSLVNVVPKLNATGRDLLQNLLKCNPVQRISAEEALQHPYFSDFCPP
Target sequence (Q15078 whole entry, looked up): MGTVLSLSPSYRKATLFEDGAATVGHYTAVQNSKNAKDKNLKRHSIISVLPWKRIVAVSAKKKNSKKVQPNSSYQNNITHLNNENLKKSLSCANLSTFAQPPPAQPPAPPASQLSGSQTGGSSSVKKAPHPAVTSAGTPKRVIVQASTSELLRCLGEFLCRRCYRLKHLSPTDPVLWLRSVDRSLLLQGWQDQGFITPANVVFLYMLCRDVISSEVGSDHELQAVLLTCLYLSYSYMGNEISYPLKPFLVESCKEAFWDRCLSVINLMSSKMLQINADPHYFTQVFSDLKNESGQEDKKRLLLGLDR
Glyco luc inh – blocks N-linked glycosylation in D54 reporter cells. 360,000 compounds, 0.23% hits. reporter increase, % at 12.5 µM. AID 588692. D54 ERlucT glycosylation luciferase reporter, 24 h; percent of 100 nM tunicamycin response;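 active = mean luciferase reporter signal, scaled so untreated is 0 and the glycosylation-blocking control 100, at or above a set limit in every replicate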;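 also: luciferase carries N-glycosylation sites so blocking glycosylation raises the light; 0% = median of neutral control wells and 100% = median of 100 nM tunicamycin wells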
Mot1-301 SUMO – SUMOylation pathway inhibition by Mot1-301 growth rescue; growth rescue, % at 18.8 µM; S. cerevisiae Mot1-301 growth rescue, ATP luminescence, 38.5C; percent above DMSO median, 100 means doubled; 320,000 compounds, 1% hits;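 active = every valid replicate shows activation above 250% relative to neutral control wells; inactive = the rest, any valid replicate at or below 250%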;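 also: OY570 slx delta 5 strain wells were the positive control but not used for scaling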
* hit, by the source's call; . = not tested or not shown; ! = repeats disagree.

SMILES	NSD2 HMT inh	CASP6 VEID inh	ALR H2O2 inh	CDK5 inh	Glyco luc inh	Mot1-301 SUMO
CCc1cccc(CC)c1NC(=O)CN1C2CCCC1CC(NC(=O)Nc1cccc(OC)c1)C2 (configuration not stated)	2	-4	.	1	39*	-2
Cc1[nH]c2ccccc2c1Cc1n[nH]c(=S)n1C	5	.	48	2	1	93
Cc1noc(C)c1NC(=O)N(C)C[C@@H]1OCc2ccccc2-c2ccccc2C(=O)N([C@H](C)CO)C[C@@H]1C	.	-2	.	.	.	.
CCNC(=O)C[C@H]1CC[C@H]2[C@H](COc3ccc(NS(=O)(=O)c4ccccc4C)cc3C(=O)N2C)O1	.	1	.	.	.	.
CC1CC(Nc2ccccc2N)=CC(=O)O1 (configuration not stated)	7	.	86*	-2	3	.
COC(=O)C(CC#Cc1ccc2c(c1)[C@]1(C(=O)N2)[C@H](c2ccccc2OCCO)N2[C@H](c3ccccc3)[C@H](c3ccccc3)OC(=O)[C@H]2[C@@H]1C(=O)NC[C@H](O)c1ccccc1)C(=O)OC	.	-1	.	.	.	.
COc1ccc(/C=C2\S/C(=N/S(=O)(=O)c3cccs3)NC2=O)cc1	3	-1	97*	0	3	19
CN1C(=O)c2ccccc2NC(=O)[C@]12O[C@@H]2c1cccc(O)c1	.	6	99*	-2	1	4
C[C@@H]1CN([C@H](C)CO)C(=O)Cc2cc(NC(=O)Cn3cnnn3)ccc2O[C@H]1CN(C)C(=O)NC1CCCCC1	.	-1	.	.	.	.
C[C@H](CO)N1C[C@H](C)[C@H](CN(C)S(C)(=O)=O)Oc2c(NS(C)(=O)=O)cccc2C1=O	.	-1	.	.	.	.
NC(=O)COC(=O)CSc1ccc2ccccc2c1	-9	0	99*	1	1	-24
CN(C)CCNC(=O)c1ccccc1-c1ccccc1	-7	.	-11	-4	1	25
CCn1ncc(/C=N\NC(=O)COc2ccccc2)c1C	-2	.	96*	.	3	13
COc1cccc(NC(=O)CSc2nnc(Cc3ccc(C)cc3)c(=O)n2N)c1	2	2	99*	1	-3	-11
C[C@@H]1CCCCO[C@@H](CN(C)C(=O)c2ccccc2)[C@@H](C)CN([C@@H](C)CO)C(=O)c2cc(NS(=O)(=O)c3ccc(Cl)cc3)ccc2O1	.	-2	.	.	.	.
O=C(/C=C/c1ccc(O)c(O)c1)NC(=O)c1ccccc1O	.	21	96*	0	-6	-11
COc1ccc(OCC(=O)N/N=C/c2ccc(N(C)C)cc2)cc1	4	6	98*	-1	2	-1
C[C@@H]1CN([C@@H](C)CO)C(=O)c2cc(C#CC3(O)CCCC3)cnc2O[C@@H]1CN(C)Cc1ccccn1	.	0	.	.	.	.
Cc1nc(SCC(=O)c2ccccc2)n[nH]1	-1	.	90*	3	0	-11
C/C(=N/NC(=O)c1ccccn1)c1ccc(O)cc1	.	3	99*	-5	-4	129
O=Cc1ccc(Oc2nc(Cl)ncc2F)cc1	-1	42*	-3	-4	4	35
O=C(O)c1cc(C(=O)O)cc(-c2ccc(/C=c3/sc4nc5ccccc5n4c3=O)o2)c1	.	.	.	-1	.	.
COc1cc(/C=C(/C#N)c2ccccc2)ccc1Oc1ccc([N+](=O)[O-])cn1	-5	.	-7	1	-8	-8
COc1ccc(C2=NN(c3nc(-c4ccc(CNC(C)=O)cc4)cs3)C(c3ccco3)C2)cc1 (configuration not stated)	7	2	99*	0	-1	-16
CC(C)N1C(=O)C2C(c3ccccc3O)NC(C)(C(=O)O)C2C1=O (configuration not stated)	.	0	89*	2	1	-8

Screening data from PubChem.
